Measurements published in PubChem BioAssay.
Calls of active or inactive are those of the source.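 The calls were made as follows, unless noted: active = compound raises insulin release from rat beta cells at 5 mM glucose, no numeric limit stated; inactive = the rest.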

Experiments:
[1] = stimulators of insulin release from INS-1E, primary screen, cell-based, 5 mM glucose, NPC library (AID 1117329); conditions: rat INS-1E insulin secretion, at 10 µM, stronger effect = higher value
[2] = growth inhibition of GSK3B-pretreated HCT116 cells – cell-based, CellTiter-Glo, 0.2 to 20 µM (AID 1117336;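 active = compounds lowering colon cancer cell viability after pretreatment blocking the GSK3B kinase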); conditions: HCT116 viability after GSK3B inhibitor, at 20 µM, stronger effect = higher value
[3] = inhibition of endothelial tube formation, primary screen, imaging, VEGF stimulated, CD31 staining, tube area, NPC library (AID 1117340;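 active = compound that reduces growth-factor-driven endothelial tube area in a mixed cell culture, no cutoff stated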); conditions: VEGF-stimulated ADSC/ECFC co-culture, at 10 µM, stronger effect = higher value
[4] = glucagon-like peptide 1 release enhancers, primary assay, NCI-H716 cell line, NPC library (AID 1117341;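 active = compound raises GLP1 secretion from the human gut endocrine cells, with no numeric limit stated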); conditions: NCI-H716 cells, at 10 µM, stronger effect = higher value
[5] = HCT116 colon cancer cell growth inhibition, primary screen, CellTiter-Glo luminescence, NPC library (AID 1117342;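 active = compounds that lower survival of HCT116 colon cancer cells in the luminescence readout, no numeric limit stated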); conditions: at 20 µM (top of the series)
[6] = CellTiter-Glo luminescent readout of SW480 viability loss, NPC library primary (AID 1117343;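 active = compounds that lower viability of the colon cancer cells in the luminescence readout, with no numeric limit stated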); conditions: CellTiter-Glo luminescence; at 20 µM (top of the series)
[7] = decreased DLD-1 cellular survival, CellTiter-Glo luminescent readout, NPC compound collection, primary HTS (AID 1117346;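 active = compounds that lower survival of DLD-1 colon cancer cells in the luminescence readout, no cutoff given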); conditions: DLD-1 viability, CellTiter-Glo luminescence; at 20 µM (top of the series)
[8] = target: 6-phosphogluconate dehydrogenase, decarboxylating (Homo sapiens) (UniProt P52209); test: 6PGD enzyme inhibitors, primary screen, biochemical, human, recombinant enzyme, NADPH absorbance (AID 1159550;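 active = at least 20% inhibition of 6-phosphogluconate dehydrogenase activity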); conditions: recombinant 6PGD, NADPH absorbance 341 nm; at 10 µM; stronger effect = higher value
[9] = differential killing of epithelial or mesenchymal cells, primary screen, imaging, PC-3E GFP, TEM4-18 mCherry, co-culture (AID 1345086;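 active = compounds killing one labelled cell type while sparing the other, by normalised counts and ratio limits, not self-fluorescent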;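 as to all read-outs here: cells exposed to compound for 72 h before imaging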;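 as to red/green cell ratio (normalised): normalised mesenchymal count divided by normalised epithelial count so high means epithelial killing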); conditions: imaging cell counts, at 1 µM; for red/green cell ratio (normalised): actives lie on both sides, counts scaled to control wells, 1 = unselective
[10] = measured here: epithelial PC-3E GFP cell survival
[11] = measured here: mesenchymal TEM4-18 mCherry cell survival

6-phosphogluconate dehydrogenase, decarboxylating (Homo sapiens), sequence (P52209 whole entry, looked up): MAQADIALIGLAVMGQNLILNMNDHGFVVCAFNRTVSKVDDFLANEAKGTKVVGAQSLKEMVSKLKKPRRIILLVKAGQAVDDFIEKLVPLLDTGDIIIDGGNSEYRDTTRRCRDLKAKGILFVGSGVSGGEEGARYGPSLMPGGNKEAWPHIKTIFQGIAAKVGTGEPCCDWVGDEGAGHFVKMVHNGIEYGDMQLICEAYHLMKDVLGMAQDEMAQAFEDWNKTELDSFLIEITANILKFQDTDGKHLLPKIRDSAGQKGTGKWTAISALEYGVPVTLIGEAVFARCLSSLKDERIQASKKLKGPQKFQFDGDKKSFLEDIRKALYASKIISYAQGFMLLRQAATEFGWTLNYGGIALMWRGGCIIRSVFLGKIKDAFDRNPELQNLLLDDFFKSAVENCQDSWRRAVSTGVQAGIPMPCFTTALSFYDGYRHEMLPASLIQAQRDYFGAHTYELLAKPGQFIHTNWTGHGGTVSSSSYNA

O=C1c2ccccc2C(=O)c2c1ccc(O)c2O
inactive: insulin secretion stimulation [1] -2% | viability decrease [2] 45.6% | tube area decrease [3] -9.9% | GLP1 secretion stimulation [4] -3.8% | inhibition of viability [5] 9.2% | inhibition [8] 1.17% | red/green cell ratio (normalised) [9] 0.87
0.91: normalised cell number [9, 11]
1.05: normalised cell number [9, 10]
active: viability decrease (inhibition) [6] 112% | viability decrease (inhibition) [7] 65.7%

Nc1ccc(C(=O)NCC(=O)O)cc1
1.15: normalised cell number [9, 11]
1.03: normalised cell number [9, 10]
inactive: insulin secretion stimulation [1] -1.1% | viability decrease [2] -2.9% | tube area decrease [3] -2.1% | GLP1 secretion stimulation [4] 2.6% | inhibition of viability [5] -15.3% | viability decrease (inhibition) [6] 36.1% | viability decrease (inhibition) [7] 4.3% | inhibition [8] -8.81% | red/green cell ratio (normalised) [9] 1.12

O=C(O)c1ccccc1O
inactive: insulin secretion stimulation [1] -0.3% | viability decrease [2] 7.5% | tube area decrease [3] 5.9% | GLP1 secretion stimulation [4] 6% | inhibition of viability [5] 10.8% | viability decrease (inhibition) [6] -3.3% | viability decrease (inhibition) [7] -1.7% | inhibition [8] 1.06% | red/green cell ratio (normalised) [9] 1.29
1.19: normalised cell number [9, 11]
0.92: normalised cell number [9, 10]

CCCCC1C(=O)N(c2ccccc2)N(c2ccc(O)cc2)C1=O (stereo not given)
1.07: normalised cell number [9, 10]
inactive: insulin secretion stimulation [1] -0.2% | viability decrease [2] 6.7% | GLP1 secretion stimulation [4] 12.4% | inhibition [8] -5.96% | red/green cell ratio (normalised) [9] 1.01
active: tube area decrease [3] 50.3% | inhibition of viability [5] 57.7% | viability decrease (inhibition) [6] 124% | viability decrease (inhibition) [7] 101%
1.08: normalised cell number [9, 11]

C=CCc1ccc(O)c(OC)c1
1.13: normalised cell number [9, 11]
inactive: insulin secretion stimulation [1] 4.7% | viability decrease [2] 22.5% | tube area decrease [3] -3.7% | GLP1 secretion stimulation [4] 2.4% | inhibition of viability [5] 3.77% | viability decrease (inhibition) [6] -11.7% | viability decrease (inhibition) [7] -4.6% | inhibition [8] -3.83% | red/green cell ratio (normalised) [9] 1.2
0.95: normalised cell number [9, 10]

O=C(O)P(=O)(O)O
1.21: normalised cell number [9, 10]
0.99: normalised cell number [9, 11]
inactive: insulin secretion stimulation [1] 0.5% | viability decrease [2] -27.7% | tube area decrease [3] 0.7% | GLP1 secretion stimulation [4] -0.4% | inhibition of viability [5] -5.05% | viability decrease (inhibition) [6] 2.3% | viability decrease (inhibition) [7] -16.6% | inhibition [8] -6.34% | red/green cell ratio (normalised) [9] 0.82

Cc1cc(NC(=O)C2=C(O)c3ccccc3S(=O)(=O)N2C)no1
inactive: insulin secretion stimulation [1] -1.3% | viability decrease [2] -24.5% | tube area decrease [3] 14.8% | GLP1 secretion stimulation [4] -2.4% | inhibition of viability [5] 4.6% | viability decrease (inhibition) [6] -6% | viability decrease (inhibition) [7] -7.2% | inhibition [8] 0.485% | red/green cell ratio (normalised) [9] 0.87
0.84: normalised cell number [9, 11]
0.97: normalised cell number [9, 10]

Oc1c(Cl)cc(Cl)cc1Sc1cc(Cl)cc(Cl)c1O
1.14: normalised cell number [9, 11]
1.15: normalised cell number [9, 10]
active: viability decrease [2] 99.2% | tube area decrease [3] 103% | GLP1 secretion stimulation [4] 23.6% | inhibition of viability [5] 103% | viability decrease (inhibition) [6] 113% | viability decrease (inhibition) [7] 102%
inactive: insulin secretion stimulation [1] 5.2% | inhibition [8] -6.91% | red/green cell ratio (normalised) [9] 0.99

Oc1c(I)cc(I)c2cccnc12
1.01: normalised cell number [9, 10]
inactive: insulin secretion stimulation [1] 0.55% | GLP1 secretion stimulation [4] -3.1% | inhibition [8] -4.02% | red/green cell ratio (normalised) [9] 1.31
1.32: normalised cell number [9, 11]
active: viability decrease [2] 102% | tube area decrease [3] 108% | inhibition of viability [5] 89.9% | viability decrease (inhibition) [6] 147% | viability decrease (inhibition) [7] 96.2%

CCCCCCCCNC(C)C(O)c1ccc(SC(C)C)cc1 (stereo not given)
inactive: insulin secretion stimulation [1] -0.1% | inhibition [8] 12% | red/green cell ratio (normalised) [9] 1.4
0.68: normalised cell number [9, 10]
0.96: normalised cell number [9, 11]
active: viability decrease [2] 101% | tube area decrease [3] 45.2% | GLP1 secretion stimulation [4] 38.4% | inhibition of viability [5] 102% | viability decrease (inhibition) [6] 142% | viability decrease (inhibition) [7] 103%

Nc1ccc(S(=O)(=O)Nc2ccc(Cl)nn2)cc1
0.46: normalised cell number [9, 10]
inactive: insulin secretion stimulation [1] 1% | viability decrease [2] 6.1% | tube area decrease [3] 12.6% | GLP1 secretion stimulation [4] -1.5% | inhibition of viability [5] -6.17% | viability decrease (inhibition) [6] 15.5% | viability decrease (inhibition) [7] 0.7% | inhibition [8] 10.1% | red/green cell ratio (normalised) [9] 1.19
0.54: normalised cell number [9, 11]

C[n+]1cc2c3c(ccc2c2ccc4cc5c(cc4c21)OCO5)OCO3
active: viability decrease [2] 99.8% | tube area decrease [3] 104% | GLP1 secretion stimulation [4] 27.5% | inhibition of viability [5] 102% | viability decrease (inhibition) [6] 141% | viability decrease (inhibition) [7] 105%
0.84: normalised cell number [9, 10]
inactive: insulin secretion stimulation [1] -3.7% | inhibition [8] 11.1% | red/green cell ratio (normalised) [9] 1.2
1.01: normalised cell number [9, 11]

CC(C(=O)O)c1ccc(C(=O)c2cccs2)cc1 (stereo not given)
1.02: normalised cell number [9, 11]
inactive: insulin secretion stimulation [1] 1.8% | viability decrease [2] -5.4% | tube area decrease [3] -3.5% | GLP1 secretion stimulation [4] -3.9% | inhibition of viability [5] 0.8% | viability decrease (inhibition) [6] -1.2% | viability decrease (inhibition) [7] 0% | inhibition [8] -2.86% | red/green cell ratio (normalised) [9] 1.06
0.96: normalised cell number [9, 10]

CC(=O)NCCCCCC(=O)O
0.98: normalised cell number [9, 10]
0.95: normalised cell number [9, 11]
inactive: insulin secretion stimulation [1] 1.2% | viability decrease [2] -17.4% | tube area decrease [3] -4.2% | GLP1 secretion stimulation [4] -0.1% | inhibition of viability [5] -1.55% | viability decrease (inhibition) [6] 24.9% | viability decrease (inhibition) [7] -11.9% | inhibition [8] -3.52% | red/green cell ratio (normalised) [9] 0.96

NC(=O)c1ccc([N+](=O)[O-])cc1Cl
1.19: normalised cell number [9, 11]
inactive: insulin secretion stimulation [1] -2.1% | viability decrease [2] -0.35% | tube area decrease [3] -35.4% | GLP1 secretion stimulation [4] 0% | inhibition of viability [5] 42.7% | viability decrease (inhibition) [6] 32.9% | viability decrease (inhibition) [7] 3.8% | inhibition [8] 10.9% | red/green cell ratio (normalised) [9] 1.37
0.87: normalised cell number [9, 10]
